Reference: PubChem BioAssay (NCATS)
Some of the results follow. Records with an inconclusive call do not appear. The source made the active and inactive calls. Rule for the calls: active = clear falling dose curves in both reporters; inconclusive = both reporters move, but less clearly or upward; inactive = either reporter flat; the % is the FLuc reporter signal.

Test: Cell-based coincidence reporter assay to measure PMP22 gene transcription in S16 Pmp22-F2sN cells - Confirmatory screen (AID 1508646)
Conditions: S16 Schwann cells Pmp22-F2sN, dual luciferase, 24 h; series mostly up to 57.5 µM
Description: Assay Provider: Jim Inglese Ph.D. National Center for Advancing Translational Science, National Institutes of Health, Rockville, MD CMT is a heterogeneous group of neurological disorders that affect approximately 1 in 2,500 people. In particular, the most common form of CMT, CMT1A is genetically linked to the duplication of the PMP22 gene which leads to Schwann cell overexpression, thus manifesting itself as a typical case of dose-sensitive diseases. To identify small molecule compounds that can mediate the expression of PMP22 we developed a phenotypic assay screening strategy by utilizing genome editing techniques to construct Schwann cell lines containing novel reporter technology to monitor the transcriptional or translational regulation of PMP22. For high sensitivity we use a bioluminescent reporter system embedded in the 3' UTR of the PMP22 gene (S16(c9) Pmp22-F2sN) to identify compounds that inhibit gene expression. […] We can further discriminate the effect of all transcriptionally active molecules on PMP22 translation or stability with an assay that incorporates a short NLuc peptide (HiBiT) at the C-terminus of expressed PMP22 (S16(f8) PMP22-HiBiT) allowing alpha complementation and luminescence detection of membrane-associated PMP22 protein. These assays were screened against the NCATS Sytravon Library Collection. Miniaturization of these assays to 1536-well plate format for quantitative high throughput screening (qHTS) yielded rich data sets immediately from the qHTS assay (S16(c9) Pmp22-F2sN), when compared with data from a cell viability assay (Cell TiterGlo) to identify compounds that decreased the output signals through cellular toxicity to streamline the selection process of actives for subsequent characterization using the HiBiT assay (S16(f8) PMP22-HiBiT).
Cell-based coincidence reporter assay to measure PMP22 gene transcription in S16 Pmp22-F2sN cells PROTOCOL TABLE (format as described by Inglese J, Shamu CE and Guy RK. 2007) SEQUENCE No. (e.g., 1, 2, 3, etc.); PARAMETER (e.g., Cells, Incubation, Reagent, etc.); VALUE and DESCRIPTION. 1. Cells. Add 500-1,000 cells in 4 uL in growth media (DMEM High Glucose, No Phenol Red media + 10% heat-inactivated FBS + 1% Pen/Strep supplemented media) per well into Greiner 1536-well white/solid bottom high base, TC-treated plates. 2. Compounds. Library compounds and controls added at 23nL per well, transferred by Pin Tool. 3. Incubation. Incubate plates at 37C, 5% CO2, 95% RH for 24 h. 4. Reagent. Add 3.5uL Nano-Glo Dual-Luciferase Reporter Assay System reagent 1: Lysis and FLuc reagent per well of Greiner 1536-well plates. 5. Incubation. Incubate plates at room temperature for 10 min., protect from light. 6. Detector. FLuc luminescence measured using CCD-based camera (Viewlux). 7. Reagent. Add 3.5uL Nano-Glo Dual-Luciferase Reporter Assay System reagent 2: Stop&Glo reagent per well of Greiner 1536-well plates. 8. Incubation. Incubate plates at room temperature for 10 min., protect from light. 9. Detector. NLuc luminescence measured using CCD-based camera (Viewlux). NOTES (numbers refer to Sequence numbers above; values are from representative experiments) 6. Luminescence Read #1 (FLuc): Clear filter; Exposure = 10 sec, Gain = High, Speed = Slow, Binning = 2X 9. Luminescence Read #2 (NLuc): Clear filter; Exposure = 1 sec, Gain = High, Speed = Slow, Binning = 2X REFERENCES: 1. Inglese J, Shamu CE and Guy RK, Reporting data from high throughput screening of small molecule libraries, Nature Chemical Biology, 2007, 3(8): 438-441. doi.org/10.1038/nchembio0807-438 2. Yasgar A, Shinn P, Jadhav A, Auld DS, Michael S, Zheng W, Austin CP, Inglese J and Simeonov A, Compound Management for Quantitative High-Throughput Screening. J. Assoc. Lab. Auto., 2008, 13: 79-89. doi: 10.1016/j.jala.2007.12.004
Potency is the fitted concentration of half-maximal effect.

Row | SMILES | Potency
1 | COc1ccccc1Nc1c2c(nc3ccc(NC(=O)/C=C/c4cc(OC)c(OC)c(OC)c4)cc13)CCCC2 | 12.2 µM (active)
2 | Cc1cc(OCC(=O)NCC2(N(C)C)CCCCC2)cc(C)c1Cl | inactive
3 | COc1ccccc1-c1cc(C(F)(F)F)nc(S(=O)(=O)CCCC(=O)Nc2ccc(F)cc2F)n1 | 15.3 µM (active)
4 | CCOc1ccc(NC(=O)c2c(NC(=O)Cc3ccccc3)sc3c2CCC(C)C3)cc1 (stereo unspecified) | 16.5 µM (active)
5 | O=C(CCS(=O)(=O)c1ccccc1)N(Cc1cccnc1)c1nc2c(F)cccc2s1 | 12.3 µM (active)
6 | Cc1ccc(CCNC(=O)C2CCN(c3nnc(-n4cccc4CNc4ccc(C)cc4)s3)CC2)cc1 | 15.1 µM (active)
7 | CCOC(=O)C1CCN(C(=O)CSc2c3c(nc4ccc(Cl)cc24)CCCC3)CC1 | 17.3 µM (active)
8 | Cc1ccc(NC(=O)c2nc(S(=O)(=O)Cc3cccc(C)c3)ncc2Cl)cc1 | 13.1 µM (active)
9 | O=C(c1ccc2c(c1)N(Cc1ccc(F)cc1)C(=O)c1ccccc1S2(=O)=O)N1CCN(c2ccccn2)CC1 | inactive
10 | CCCCOc1ccc(CN2C(=O)C(=O)c3cc(Br)cc(C)c32)cc1OC | 10.9 µM (active)
11 | Cc1ccccc1CNC(=O)CSc1nnc(C)c2c(C)n(-c3ccccc3)nc12 | 16.3 µM (active)
12 | Cc1cc(F)ccc1NS(=O)(=O)c1ccc(-n2cccn2)cc1 | inactive
13 | CCCS(=O)(=O)c1ncc(Cl)c(C(=O)Nc2scc(-c3ccccc3)c2C(=O)OCC)n1 | 10.4 µM (active)
14 | Cc1sc(C2C(C#N)=C(N)N(c3cccc(Cl)c3)C3=C2C(=O)CCC3)cc1CN1CCOCC1 (stereo unspecified) | inactive
15 | COc1cccc(NC(=O)CSC2=Nc3ccccc3C3=NC(CC(=O)NC4CCCCC4)C(=O)N23)c1 (stereo unspecified) | inactive
16 | CCc1ccc(NC(=O)CN2CCSc3ccc(S(=O)(=O)N4CCCC4)cc32)cc1 | inactive
